A selection: hits, their analogues and other compounds. The true share with any hit is near 3.3%.
PI5P4Ka inh: inhibitors of human PI5P4K alpha | hit rate 1.2% among 330,000 | PI5P4Kalpha enzyme, ADP-Glo luminescence, 60 min; active compounds read low | P48426 | AID 652105 | max response, %; active = max response of -50% or lower; inconclusive = between -30% and -50%; inactive = -30% or higher; also: value at the top dose of about 77 µM
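Enzyme plus substrate dispensed, test compounds pinned in, then ATP (5 microM final) added. After 60 min at RT, ADP-Glo reagent 1 for 45 min and reagent 2 for 30 min preceded luminescence imaging.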
PI4K2A inh: PI4K2A (human) kinase inhibition; Q9BTU6; purified PI4K2A, ADP-Glo luminescence, 1 h; active compounds read low; activity change, negative = inhibition, % at 76.9 µM; hit rate 0.13% among 420,000; AID 1346378; in the data active = activity change below about -50%; inconclusive = mostly about -30% to -49%
Target sequence (Q9BTU6 whole entry, looked up): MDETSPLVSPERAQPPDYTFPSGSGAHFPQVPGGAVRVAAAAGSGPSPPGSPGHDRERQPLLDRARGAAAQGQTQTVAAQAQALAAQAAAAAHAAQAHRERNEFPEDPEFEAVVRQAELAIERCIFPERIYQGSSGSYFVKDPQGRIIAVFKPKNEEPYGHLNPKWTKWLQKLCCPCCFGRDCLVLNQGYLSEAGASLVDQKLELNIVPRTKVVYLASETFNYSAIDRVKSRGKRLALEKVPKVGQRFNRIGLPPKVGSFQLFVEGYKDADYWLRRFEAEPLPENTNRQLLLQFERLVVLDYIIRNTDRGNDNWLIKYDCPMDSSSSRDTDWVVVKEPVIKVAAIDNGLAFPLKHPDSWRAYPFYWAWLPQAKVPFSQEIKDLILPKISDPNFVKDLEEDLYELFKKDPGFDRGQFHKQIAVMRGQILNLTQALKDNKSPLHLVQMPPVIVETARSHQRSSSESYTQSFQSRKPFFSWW
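In this quantitative HTS, ADP production by PI4K2A was quantified luminescently after 1 h at ambient temperature; 100 microM adenosine served as plate-quality control.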
DRD3 agonist: activates the human D3 dopamine receptor | max activation, % | P35462 | hit rate 0.58% among 410,000 | D3R DiscoveRx beta-arrestin cells, luminescence, 90 min; in the data active = max activation above about 30%
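Cells at 1500/well, incubated overnight, then treated with pinned compounds (dopamine as control) for 90 min at 37 degrees C. DiscoveRx reagent added for 30 - 60 minutes at room temperature; luminescence read.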
DRD3 antagonist: antagonists of human D3 dopamine receptor; P35462; D3R cells, DiscoveRx beta-arrestin luminescence, antagonist mode; active compounds read low; max response, negative = inhibition, %; hit rate 2.5% among 360,000; AID 652054; in the data active = max response below about -50%; inconclusive = no clear call, values can overlap the other calls
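Cells plated overnight at 1500 cells/well, then exposed to library compounds with dopamine controls for 90 minutes at 37 degrees C. DiscoveRx reagent added for 30–60 minutes at room temperature; luminescence read, quantitative HTS format.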
LDHA inh: LDHA (human) enzyme inhibition. P00338. purified LDHA, NADH/diaphorase-resazurin fluorescence; active compounds read low. activity change, % (values are at about 110 or 230 µM). hit rate 0.15% among 480,000; in the data active = activity change below about -30%; inconclusive = mostly about -25% to -30%
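Human LDH5 (2 nM) was incubated with 0.06 mM NADH and 0.2 mM pyruvate for 5 min at room temperature in Tris pH 7.4. Remaining NADH was coupled through diaphorase/resazurin, and resorufin fluorescence was read at 0 and 20 min.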
Large screens that a line does not name were inactive.

Cc1ccc(/C=C2\C(=O)NC(=S)N(c3cccc(F)c3)C2=O)o1	PI5P4Ka inh -77
FC(F)(F)c1ccc2c(c1)ncn2C1CCN(Cc2nnnn2C2CCCCC2)CC1	none (no result: PI5P4Ka inh)
CCOc1ccc(N2C(=O)/C(=C/c3ccc(C)o3)C(=O)NC2=S)cc1	PI5P4Ka inh -76, DRD3 antagonist inconclusive
COc1ccc(C(=O)C2CCCN(Cc3ccc(C)s3)C2)c(OC)c1 (configuration not stated)	DRD3 antagonist -69
O=c1[nH]c2ccccc2n1C1CCN(C(c2cc3ccccc3o2)c2nnnn2-c2ccc3c(c2)OCCO3)CC1 (configuration not stated)	DRD3 agonist 43
NC(=O)c1ccc(N=Cc2c(O)n(Cc3ccco3)c(=O)[nH]c2=O)cc1	PI5P4Ka inh -79, PI4K2A inh inconclusive
CCCOC(=O)C1=C(C)N[C@]2(C)C[C@H]1c1ccccc1O2	none (no result: PI5P4Ka inh, PI4K2A inh, DRD3 agonist, DRD3 antagonist)
Cc1ccsc1C(=O)C1CCCN(CCO)C1 (configuration not stated)	DRD3 antagonist inconclusive
CCOC(=O)C1(c2ccccc2)CCN(CCC(=O)Nc2ccc(OC)cc2)CC1	none
Cc1ccccc1CN1CCN(Cc2cccc(F)c2)CC1	none (no result: PI5P4Ka inh, PI4K2A inh, DRD3 agonist, DRD3 antagonist)
O=C1NC(=O)C(=Cc2c(Cl)cccc2Cl)C(=O)N1	PI5P4Ka inh inconclusive
COc1ccc(CN2CC=C(c3ccc(F)cc3)CC2)cc1Br	DRD3 antagonist -68
O=C1NC(=O)N(c2cccc(F)c2)C(=O)/C1=C/c1ccc(N2CCOCC2)cc1	PI5P4Ka inh -61
Cc1ccsc1C(=O)C1CCCN(Cc2ccn[nH]2)C1 (configuration not stated)	DRD3 antagonist -62
COc1ccc(N2C(=O)/C(=C/c3ccc(C)o3)C(=O)NC2=S)cc1	PI5P4Ka inh inconclusive
COc1cccc(CC(=O)N2CCN(C(C)C(=O)NC(N)=O)CC2)c1 (configuration not stated)	none (no result: PI5P4Ka inh, PI4K2A inh, DRD3 agonist, DRD3 antagonist)
CCOC(=O)C1(c2ccccc2)CCN(CCC(C#N)(c2ccccc2)c2ccccc2)CC1	DRD3 antagonist -72
OC1(c2ccc(F)cc2)CC2CCC(C1)N2Cc1nnnn1C1CCCC1 (configuration not stated)	DRD3 antagonist -110 (no result: PI5P4Ka inh)
O=C1NC(=O)C(=Cc2ccco2)C(=O)N1	PI5P4Ka inh -84
Cc1ccc(/C=C2\C(=O)NC(=O)N(CCc3ccc(F)cc3)C2=O)o1	PI5P4Ka inh -53, PI4K2A inh inconclusive
Oc1ccc(C2=CCN(CC(O)COc3ccc(F)cc3)CC2)cc1 (configuration not stated)	none (no result: PI5P4Ka inh, PI4K2A inh, DRD3 agonist, DRD3 antagonist)
CNc1ccc2nc3ccccc3[n+](C)c2c1	PI4K2A inh inconclusive, DRD3 antagonist -59
NC1CC1c1ccccc1C(F)(F)F (configuration not stated)	none (no result: PI5P4Ka inh, PI4K2A inh, DRD3 agonist, DRD3 antagonist)
C[n+]1c2ccccc2nc2ccc(NCCO)cc21	PI4K2A inh inconclusive, DRD3 antagonist -54
COC1CC2C=C(C)C=CC=CC(=O)NC(c3ccccc3)CC=CCCC(O)CC(=O)C2=C1O (configuration not stated)	PI5P4Ka inh -84, DRD3 antagonist -85
CCC(=O)C(CC(C)N(C)C)(c1ccccc1)c1ccccc1 (configuration not stated)	none (no result: PI5P4Ka inh, DRD3 antagonist, LDHA inh)
CCCN(CCC)C1Cc2cc(OC)c(OC)cc2C1	DRD3 antagonist -103
CCN(CC)c1ccc(CN2CC=C(c3ccc(F)cc3)CC2)cc1	DRD3 antagonist -67
Cc1cccc(N2C(=O)/C(=C/c3ccc(CN(CCC#N)S(C)(=O)=O)o3)C(=O)NC2=S)c1	PI5P4Ka inh -56, DRD3 antagonist inconclusive
CCN(CC)c1ccc(N=Cc2c(O)n(Cc3ccco3)c(=O)[nH]c2=O)cc1	none
C=CCOc1ccc(/C=C(\C)[N+](=O)[O-])cc1OC	none (no result: PI5P4Ka inh, PI4K2A inh, DRD3 agonist, DRD3 antagonist)
O=C(Cc1c[nH]c2ccccc12)N1CCN(Cc2ccccc2)CC1	none (no result: PI5P4Ka inh, PI4K2A inh, DRD3 agonist, DRD3 antagonist)
O=c1[nH]c(=S)n(Cc2ccco2)c(O)c1C=NCc1cccs1	PI5P4Ka inh -69, PI4K2A inh -57, DRD3 antagonist -70
CCOC(=O)C1(c2ccccc2)CCN(CCC(=O)Nc2cccc(Br)c2)CC1	DRD3 antagonist -87
COc1ccc(CCNC(C)CCc2ccc(OC)cc2)cc1 (configuration not stated)	DRD3 antagonist -52 (no result: PI5P4Ka inh)
COc1ccc(F)cc1C(=O)C1CCCN(Cc2cnc(C)s2)C1 (configuration not stated)	DRD3 antagonist inconclusive
CCc1nc(N2CCNCC2)c(C#N)c2c1CSC(C)(C)C2	DRD3 antagonist -74
C/C(=C\c1c[nH]c2ccccc12)[N+](=O)[O-]	none (no result: PI5P4Ka inh, PI4K2A inh, DRD3 agonist, DRD3 antagonist)
Cc1ccsc1C(=O)C1CCCN(Cc2cnn(C)c2)C1 (configuration not stated)	DRD3 antagonist inconclusive
OCCNc1c2c(nc3ccccc13)CCCC2	none
COc1cccc2c1ccn2CC(=O)NCC1(CC(=O)O)CCCCC1	none (no result: PI5P4Ka inh, PI4K2A inh, DRD3 agonist, DRD3 antagonist)
CCOC(=O)C1(c2ccccc2)CCN(CC(=O)Nc2ccc(C)cc2)CC1	DRD3 antagonist -56
Cc1ccc(-n2nc(C)c3c2NC(=O)CSC3c2ccc(F)cc2)cc1Cl (configuration not stated)	none (no result: PI5P4Ka inh, PI4K2A inh, DRD3 agonist, DRD3 antagonist)
CCOc1cc(/C=C2\C(=O)NC(=O)N(CCc3ccc(F)cc3)C2=O)ccc1O	PI5P4Ka inh -58, PI4K2A inh inconclusive
O=c1[nH]c2ccccc2n1C1CCN(C(c2cccc3ccccc23)c2nnnn2-c2ccc3c(c2)OCCO3)CC1 (configuration not stated)	none
COc1cccc(O)c1CN1CCCC(C(=O)c2sccc2C)C1 (configuration not stated)	DRD3 antagonist inconclusive
CC1(C)C(C(=O)N2CCN(c3ccc(Cl)cc3)CC2)C1(C)C	none
O=C1NC(=O)C(=Cc2ccc(Sc3ccccc3)o2)C(=O)N1	PI5P4Ka inh -52
COc1ccc(-c2c(C)oc3cc(OCC(=O)N4CCN(CCO)CC4)ccc3c2=O)cc1	none (no result: PI5P4Ka inh, PI4K2A inh, DRD3 agonist, DRD3 antagonist)
N#Cc1ccc2nc(-c3ccc(CN4CCC(n5c(=O)[nH]c6ccccc65)CC4)cc3)c(-c3ccccc3)nc2c1	DRD3 antagonist -57
O=c1[nH]c(=O)n(Cc2ccco2)c(O)c1C=NCc1cccs1	none (no result: PI5P4Ka inh)
CN(CCOc1ccccc1)c1ccc([N+](=O)[O-])c2cccnc12	none (no result: PI5P4Ka inh, PI4K2A inh, DRD3 agonist, DRD3 antagonist)
COc1ccc(C(=O)C2CCCN(Cc3cccc(C)n3)C2)c(OC)c1 (configuration not stated)	none
COc1ccc(Cl)cc1C(=O)C1CCCN(Cc2cnc(C)s2)C1 (configuration not stated)	DRD3 antagonist -56
CCCNC(=O)NC(=O)CCl	none (no result: PI5P4Ka inh, PI4K2A inh, DRD3 agonist, DRD3 antagonist)
CCOC(=O)C1(c2ccccc2)CCN(CCC(=O)Nc2ccc(C(=O)OC)cc2)CC1	DRD3 antagonist -51
COc1ccc(OC)c(CN2CCCC(C(=O)c3sccc3C)C2)c1 (configuration not stated)	DRD3 antagonist -82
Cc1ccsc1C(=O)C1CCCN(Cc2cc(C(C)C)n[nH]2)C1 (configuration not stated)	DRD3 antagonist -81

High-throughput results (PubChem BioAssay)
